In PMC7862700, “An all-to-all approach to the identification of sequence-specific readers for epigenetic DNA modifications on cytosine”:

Legend:
Assay in all cases: DAPPL (digital affinity profiling via proximity ligation, sequencing); 10 mM Tris-HCl pH 7.5, 50 mM NaCl, 1 mM DTT, 4% glycerol, room temperature, 30 min; GST-TFs on glutathione beads, 16-mer random dsDNA library, 0.1% formaldehyde crosslink after washing; high values mean tight binding
FEV = target: T1, FEV (Homo sapiens, UniProt Q99581 1-238); conditions: protein: recombinant; tags: N-terminal GST; dsDNA, one strand shown
T1 sequence: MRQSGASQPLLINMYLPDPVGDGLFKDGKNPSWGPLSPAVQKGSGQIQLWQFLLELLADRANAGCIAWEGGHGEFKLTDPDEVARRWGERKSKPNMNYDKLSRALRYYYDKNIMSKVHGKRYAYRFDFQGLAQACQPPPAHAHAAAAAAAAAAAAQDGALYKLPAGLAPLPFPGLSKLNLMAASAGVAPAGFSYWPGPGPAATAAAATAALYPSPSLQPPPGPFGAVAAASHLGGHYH
Procedure, shortened: (§1)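 Binding signal is each hexamer's read frequency for a factor divided by its frequency in the tag-only sample. The factors were GST-fused human transcription factors from yeast, captured on glutathione beads, DNA-barcoded and pooled with that sample. Pools were incubated with 200 nmole of a random double-stranded 16-mer DNA library in Tris/NaCl/DTT/glycerol buffer at room temperature for 30 min, then washed, crosslinked with 0.1% formaldehyde, proximity-ligated with BsaI/T4 ligase (1 h, 37 °C), PCR-amplified and sequenced on an Illumina NextSeq500.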

ETV5 = ETV5 (Homo sapiens, UniProt P41161 1-510); conditions: protein: recombinant; tags: N-terminal GST; dsDNA, one strand shown
Procedure, shortened: as §1

HSF1 = HSF1 (Homo sapiens, UniProt Q00613 1-529); conditions: protein: recombinant; tags: N-terminal GST; chain copies: 3; dsDNA, one strand shown
Procedure, shortened: as §1

SPIC = target: T2, SPIC (Homo sapiens, UniProt Q8N5J4 1-248); conditions: protein: recombinant; tags: N-terminal GST; dsDNA, one strand shown
T2 sequence: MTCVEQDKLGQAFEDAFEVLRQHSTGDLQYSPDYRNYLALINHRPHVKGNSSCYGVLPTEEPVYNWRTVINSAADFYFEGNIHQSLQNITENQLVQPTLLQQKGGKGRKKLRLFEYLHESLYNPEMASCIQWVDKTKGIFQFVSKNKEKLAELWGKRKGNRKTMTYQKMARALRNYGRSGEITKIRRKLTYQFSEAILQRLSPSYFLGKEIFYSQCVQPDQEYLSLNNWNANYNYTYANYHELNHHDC
Procedure, shortened: as §1

ELF4 = ELF4 (Homo sapiens, UniProt Q99607 1-663); conditions: protein: recombinant; tags: N-terminal GST; dsDNA, one strand shown
Procedure, shortened: as §1

ELK4 = target: T3, ELK4 (Homo sapiens, UniProt P28324-2 1-405); conditions: protein: recombinant; tags: N-terminal GST; dsDNA, one strand shown
T3 sequence: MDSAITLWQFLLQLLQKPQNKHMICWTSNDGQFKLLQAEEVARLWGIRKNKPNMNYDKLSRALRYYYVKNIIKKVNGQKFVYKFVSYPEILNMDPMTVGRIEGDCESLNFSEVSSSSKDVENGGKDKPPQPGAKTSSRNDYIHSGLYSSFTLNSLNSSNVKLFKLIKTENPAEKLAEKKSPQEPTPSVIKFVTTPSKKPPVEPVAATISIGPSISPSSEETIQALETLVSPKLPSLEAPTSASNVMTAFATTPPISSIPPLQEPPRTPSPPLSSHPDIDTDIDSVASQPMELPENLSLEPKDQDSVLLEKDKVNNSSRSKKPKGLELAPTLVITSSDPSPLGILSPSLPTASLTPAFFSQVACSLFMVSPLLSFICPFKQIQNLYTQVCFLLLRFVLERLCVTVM
Procedure, shortened: as §1

ETV2 = target: T4, ETV2 (Homo sapiens, UniProt O00321 1-342); conditions: protein: recombinant; tags: N-terminal GST; dsDNA, one strand shown
T4 sequence: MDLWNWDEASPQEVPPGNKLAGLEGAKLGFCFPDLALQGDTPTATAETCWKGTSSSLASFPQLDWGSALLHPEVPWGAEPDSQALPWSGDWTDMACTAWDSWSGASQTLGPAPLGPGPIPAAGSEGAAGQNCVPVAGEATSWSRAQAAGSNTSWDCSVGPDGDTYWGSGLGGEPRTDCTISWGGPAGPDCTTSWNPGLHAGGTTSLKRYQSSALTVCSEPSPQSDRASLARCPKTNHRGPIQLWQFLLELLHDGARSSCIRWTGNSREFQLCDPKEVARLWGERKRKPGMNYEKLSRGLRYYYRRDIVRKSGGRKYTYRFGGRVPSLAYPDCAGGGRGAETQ
Procedure, shortened: as §1

ELF3 = target: T5, ELF3 (Homo sapiens, UniProt P78545 1-371); conditions: protein: recombinant; tags: N-terminal GST; dsDNA, one strand shown
T5 sequence: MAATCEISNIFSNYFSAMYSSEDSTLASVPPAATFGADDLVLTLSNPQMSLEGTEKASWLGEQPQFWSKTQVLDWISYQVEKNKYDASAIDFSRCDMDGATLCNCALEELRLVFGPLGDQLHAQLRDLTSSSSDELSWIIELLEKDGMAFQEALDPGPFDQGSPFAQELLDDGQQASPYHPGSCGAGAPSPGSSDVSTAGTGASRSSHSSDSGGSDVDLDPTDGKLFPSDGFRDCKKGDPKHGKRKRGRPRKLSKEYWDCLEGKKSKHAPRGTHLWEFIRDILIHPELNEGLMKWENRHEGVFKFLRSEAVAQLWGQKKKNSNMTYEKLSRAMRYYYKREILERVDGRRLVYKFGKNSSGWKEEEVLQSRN
Procedure, shortened: as §1

CRX = CRX (Homo sapiens, UniProt O43186 1-299); conditions: protein: recombinant; tags: N-terminal GST; dsDNA, one strand shown
Procedure, shortened: as §1

ETV1 = ETV1 (Homo sapiens, UniProt P50549 1-477); conditions: protein: recombinant; tags: N-terminal GST; dsDNA, one strand shown
Procedure, shortened: as §1

ERF = target: T6, ERF (Homo sapiens, UniProt P50548 1-548); conditions: protein: recombinant; tags: N-terminal GST; dsDNA, one strand shown
T6 sequence: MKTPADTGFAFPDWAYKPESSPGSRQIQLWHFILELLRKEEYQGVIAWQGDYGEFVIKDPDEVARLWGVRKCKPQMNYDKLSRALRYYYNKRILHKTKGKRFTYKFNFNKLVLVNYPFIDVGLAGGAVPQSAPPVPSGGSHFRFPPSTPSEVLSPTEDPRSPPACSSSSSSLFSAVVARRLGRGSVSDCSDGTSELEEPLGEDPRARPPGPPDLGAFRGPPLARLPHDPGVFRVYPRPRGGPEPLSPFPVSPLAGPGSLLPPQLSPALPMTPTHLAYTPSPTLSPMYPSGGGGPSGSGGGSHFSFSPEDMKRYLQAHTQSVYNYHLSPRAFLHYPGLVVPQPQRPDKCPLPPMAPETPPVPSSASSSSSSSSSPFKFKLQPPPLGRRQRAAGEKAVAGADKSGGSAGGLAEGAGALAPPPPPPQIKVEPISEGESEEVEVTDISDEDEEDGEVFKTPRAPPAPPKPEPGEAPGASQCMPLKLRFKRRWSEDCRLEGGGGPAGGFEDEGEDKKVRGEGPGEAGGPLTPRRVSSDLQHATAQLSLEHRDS
Procedure, shortened: as §1

ETV3L = target: T7, ETV3L (Homo sapiens, UniProt Q6ZN32 1-361); conditions: protein: recombinant; tags: N-terminal GST; dsDNA, one strand shown
T7 sequence: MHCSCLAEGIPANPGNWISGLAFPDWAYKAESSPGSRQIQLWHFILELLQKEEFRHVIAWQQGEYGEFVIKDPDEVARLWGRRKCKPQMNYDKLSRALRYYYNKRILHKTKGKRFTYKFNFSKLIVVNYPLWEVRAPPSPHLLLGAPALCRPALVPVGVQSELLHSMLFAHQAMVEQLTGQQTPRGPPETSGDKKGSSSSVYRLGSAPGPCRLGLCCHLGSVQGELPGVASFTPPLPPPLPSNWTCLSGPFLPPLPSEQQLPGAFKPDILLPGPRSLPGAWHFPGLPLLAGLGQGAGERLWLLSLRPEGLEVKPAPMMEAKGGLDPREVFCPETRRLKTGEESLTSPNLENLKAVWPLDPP
Procedure, shortened: as §1

ETS2 = target: T8, ETS2 (Homo sapiens, UniProt P15036 1-469); conditions: protein: recombinant; tags: N-terminal GST; dsDNA, one strand shown
T8 sequence: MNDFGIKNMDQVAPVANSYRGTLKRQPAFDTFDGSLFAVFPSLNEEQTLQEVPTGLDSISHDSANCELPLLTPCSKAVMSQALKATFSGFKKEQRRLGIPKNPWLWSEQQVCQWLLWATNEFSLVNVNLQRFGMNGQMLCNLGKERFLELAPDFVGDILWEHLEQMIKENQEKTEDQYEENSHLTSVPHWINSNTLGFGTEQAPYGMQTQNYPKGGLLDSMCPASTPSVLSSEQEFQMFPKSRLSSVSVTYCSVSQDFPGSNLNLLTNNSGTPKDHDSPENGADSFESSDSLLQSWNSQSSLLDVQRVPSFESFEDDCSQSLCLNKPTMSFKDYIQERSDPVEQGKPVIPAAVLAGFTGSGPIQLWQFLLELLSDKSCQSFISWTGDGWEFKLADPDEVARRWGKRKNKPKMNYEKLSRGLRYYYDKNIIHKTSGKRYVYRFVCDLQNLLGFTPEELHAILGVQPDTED
Procedure, shortened: as §1

SPDEF = target: T9, SPDEF (Homo sapiens, UniProt O95238 1-335); conditions: protein: recombinant; tags: N-terminal GST; dsDNA, one strand shown
T9 sequence: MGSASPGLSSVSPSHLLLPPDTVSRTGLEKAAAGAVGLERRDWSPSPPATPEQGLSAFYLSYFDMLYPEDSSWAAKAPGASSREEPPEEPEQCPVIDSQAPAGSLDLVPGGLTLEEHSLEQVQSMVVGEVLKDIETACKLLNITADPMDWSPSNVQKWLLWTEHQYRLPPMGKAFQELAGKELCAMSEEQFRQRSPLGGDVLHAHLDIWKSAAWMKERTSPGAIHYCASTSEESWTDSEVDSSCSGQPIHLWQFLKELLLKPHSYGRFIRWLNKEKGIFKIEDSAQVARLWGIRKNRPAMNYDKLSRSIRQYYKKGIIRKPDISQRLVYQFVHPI
Procedure, shortened: as §1

ETV7 = target: T10, ETV7 (Homo sapiens, UniProt Q9Y603 1-341); conditions: protein: recombinant; tags: N-terminal GST; dsDNA, one strand shown
T10 sequence: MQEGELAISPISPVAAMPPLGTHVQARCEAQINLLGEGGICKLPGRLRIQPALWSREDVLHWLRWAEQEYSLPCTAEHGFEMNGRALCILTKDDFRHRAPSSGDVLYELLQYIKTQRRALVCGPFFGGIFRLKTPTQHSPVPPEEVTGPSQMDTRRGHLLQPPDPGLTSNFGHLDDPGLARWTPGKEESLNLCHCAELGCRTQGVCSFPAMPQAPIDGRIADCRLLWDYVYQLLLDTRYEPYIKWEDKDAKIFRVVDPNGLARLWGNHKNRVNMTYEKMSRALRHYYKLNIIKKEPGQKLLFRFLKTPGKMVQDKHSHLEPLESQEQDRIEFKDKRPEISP
Procedure, shortened: as §1

ELF5 = target: T11, ELF5 (Homo sapiens, UniProt Q9UKW6-2 1-255); conditions: protein: recombinant; tags: N-terminal GST; dsDNA, one strand shown
T11 sequence: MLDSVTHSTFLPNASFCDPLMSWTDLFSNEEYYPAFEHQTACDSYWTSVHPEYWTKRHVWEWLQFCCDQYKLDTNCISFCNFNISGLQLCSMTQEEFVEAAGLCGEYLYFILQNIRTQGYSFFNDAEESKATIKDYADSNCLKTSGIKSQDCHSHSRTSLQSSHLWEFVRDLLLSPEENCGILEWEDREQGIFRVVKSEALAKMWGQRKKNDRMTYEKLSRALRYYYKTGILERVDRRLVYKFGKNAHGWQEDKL
Procedure, shortened: as §1

ETV3 = target: T12, ETV3 (Homo sapiens, UniProt P41162-2 1-143); conditions: protein: recombinant; tags: N-terminal GST; dsDNA, one strand shown
T12 sequence: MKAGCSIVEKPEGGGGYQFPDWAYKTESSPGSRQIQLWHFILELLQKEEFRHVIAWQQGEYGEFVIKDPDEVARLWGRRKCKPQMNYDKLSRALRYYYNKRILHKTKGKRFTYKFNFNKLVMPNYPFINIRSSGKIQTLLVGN
Procedure, shortened: as §1

ETV6 = ETV6 (Homo sapiens, UniProt P41212 1-452); conditions: protein: recombinant; tags: N-terminal GST; dsDNA, one strand shown
Procedure, shortened: as §1

ETV6, sequence (P41212 whole entry): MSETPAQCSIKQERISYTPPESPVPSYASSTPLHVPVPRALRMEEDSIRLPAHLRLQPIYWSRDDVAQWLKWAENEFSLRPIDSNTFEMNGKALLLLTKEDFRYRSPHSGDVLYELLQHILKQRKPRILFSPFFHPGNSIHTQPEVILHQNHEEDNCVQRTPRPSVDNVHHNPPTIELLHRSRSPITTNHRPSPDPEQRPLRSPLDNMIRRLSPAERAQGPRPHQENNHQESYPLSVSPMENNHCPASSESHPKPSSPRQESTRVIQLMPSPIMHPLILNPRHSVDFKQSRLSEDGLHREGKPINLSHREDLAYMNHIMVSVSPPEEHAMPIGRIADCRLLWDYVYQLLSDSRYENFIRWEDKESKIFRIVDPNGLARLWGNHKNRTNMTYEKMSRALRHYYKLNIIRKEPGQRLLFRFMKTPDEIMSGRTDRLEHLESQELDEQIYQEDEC
ETV5, sequence (P41161 whole entry): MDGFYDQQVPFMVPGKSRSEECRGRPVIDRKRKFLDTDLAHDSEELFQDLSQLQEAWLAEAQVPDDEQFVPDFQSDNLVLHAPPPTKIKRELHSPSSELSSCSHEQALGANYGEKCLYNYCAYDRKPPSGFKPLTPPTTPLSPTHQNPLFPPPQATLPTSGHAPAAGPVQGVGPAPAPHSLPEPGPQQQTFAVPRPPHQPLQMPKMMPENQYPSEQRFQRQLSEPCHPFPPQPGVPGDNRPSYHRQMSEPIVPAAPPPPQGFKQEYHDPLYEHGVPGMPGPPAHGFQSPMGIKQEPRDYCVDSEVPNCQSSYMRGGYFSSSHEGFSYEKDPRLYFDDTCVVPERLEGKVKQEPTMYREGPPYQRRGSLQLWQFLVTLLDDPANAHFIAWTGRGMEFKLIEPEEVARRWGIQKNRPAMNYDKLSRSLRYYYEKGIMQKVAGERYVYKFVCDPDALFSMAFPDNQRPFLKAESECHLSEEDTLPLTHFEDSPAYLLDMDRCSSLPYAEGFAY
ETV1, sequence (P50549 whole entry): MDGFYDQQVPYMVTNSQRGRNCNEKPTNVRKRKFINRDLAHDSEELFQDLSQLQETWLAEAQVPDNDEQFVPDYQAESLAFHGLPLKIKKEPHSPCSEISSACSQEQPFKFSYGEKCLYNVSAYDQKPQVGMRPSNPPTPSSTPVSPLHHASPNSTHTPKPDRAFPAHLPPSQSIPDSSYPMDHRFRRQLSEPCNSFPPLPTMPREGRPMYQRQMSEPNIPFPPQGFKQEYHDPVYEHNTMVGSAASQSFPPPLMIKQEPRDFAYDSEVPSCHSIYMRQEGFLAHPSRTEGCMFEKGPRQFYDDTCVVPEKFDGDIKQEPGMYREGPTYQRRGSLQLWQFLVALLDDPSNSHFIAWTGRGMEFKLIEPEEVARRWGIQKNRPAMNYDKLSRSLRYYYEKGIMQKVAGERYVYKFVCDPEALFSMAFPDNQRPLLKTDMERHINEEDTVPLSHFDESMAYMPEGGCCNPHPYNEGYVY
HSF1, sequence (Q00613 whole entry): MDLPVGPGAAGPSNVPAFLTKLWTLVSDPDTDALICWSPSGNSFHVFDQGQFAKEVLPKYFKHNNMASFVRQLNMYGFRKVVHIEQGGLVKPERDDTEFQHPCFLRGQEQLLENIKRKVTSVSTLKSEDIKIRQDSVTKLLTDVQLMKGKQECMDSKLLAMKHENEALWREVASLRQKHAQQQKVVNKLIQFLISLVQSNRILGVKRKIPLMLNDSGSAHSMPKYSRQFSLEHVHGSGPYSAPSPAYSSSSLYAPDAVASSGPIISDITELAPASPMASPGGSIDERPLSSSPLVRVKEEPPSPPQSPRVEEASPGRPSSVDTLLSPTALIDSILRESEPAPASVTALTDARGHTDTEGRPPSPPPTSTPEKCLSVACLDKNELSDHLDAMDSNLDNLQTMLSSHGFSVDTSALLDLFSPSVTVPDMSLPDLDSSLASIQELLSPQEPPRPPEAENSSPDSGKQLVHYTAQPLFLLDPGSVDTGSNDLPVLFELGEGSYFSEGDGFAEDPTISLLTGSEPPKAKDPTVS
CRX, sequence (O43186 whole entry): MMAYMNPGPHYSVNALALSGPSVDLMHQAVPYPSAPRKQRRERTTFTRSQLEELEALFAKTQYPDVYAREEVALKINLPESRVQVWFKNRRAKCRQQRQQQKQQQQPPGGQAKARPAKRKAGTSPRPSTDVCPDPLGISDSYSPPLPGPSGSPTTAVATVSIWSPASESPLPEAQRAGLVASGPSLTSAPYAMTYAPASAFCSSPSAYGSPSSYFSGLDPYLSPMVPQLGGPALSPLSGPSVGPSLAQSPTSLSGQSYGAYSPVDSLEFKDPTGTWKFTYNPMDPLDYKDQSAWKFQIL
ELF4, sequence (Q99607 whole entry): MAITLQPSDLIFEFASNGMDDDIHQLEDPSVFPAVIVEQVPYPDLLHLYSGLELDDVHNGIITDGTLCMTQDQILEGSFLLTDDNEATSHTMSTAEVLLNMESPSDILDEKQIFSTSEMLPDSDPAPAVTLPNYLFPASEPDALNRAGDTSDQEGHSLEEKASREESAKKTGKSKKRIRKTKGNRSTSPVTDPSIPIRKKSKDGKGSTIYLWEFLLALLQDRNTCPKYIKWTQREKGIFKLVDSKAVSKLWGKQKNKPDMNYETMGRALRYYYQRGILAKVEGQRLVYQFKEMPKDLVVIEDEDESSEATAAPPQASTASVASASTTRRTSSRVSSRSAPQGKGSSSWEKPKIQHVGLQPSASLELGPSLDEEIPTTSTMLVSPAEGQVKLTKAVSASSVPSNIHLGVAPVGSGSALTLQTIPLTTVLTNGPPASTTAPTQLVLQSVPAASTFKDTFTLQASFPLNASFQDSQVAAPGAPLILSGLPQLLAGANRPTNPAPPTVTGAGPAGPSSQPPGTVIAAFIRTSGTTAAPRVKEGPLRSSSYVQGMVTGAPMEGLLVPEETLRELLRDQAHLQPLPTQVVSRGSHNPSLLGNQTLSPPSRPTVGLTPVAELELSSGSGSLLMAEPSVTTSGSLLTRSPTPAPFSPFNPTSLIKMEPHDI

## CCGCCT
FEV
  binding signal: 1.43 fold enrichment (6-mer frequency, TF over GST control)
ETV5
  binding signal: 1.6 fold enrichment (6-mer frequency, TF over GST control)
HSF1
  binding signal: 1.08 fold enrichment (6-mer frequency, TF over GST control)
SPIC
  binding signal: 1.61 fold enrichment (6-mer frequency, TF over GST control)
ELF4
  binding signal: 1.52 fold enrichment (6-mer frequency, TF over GST control)
ELK4
  binding signal: 1.45 fold enrichment (6-mer frequency, TF over GST control)
ETV2
  binding signal: 1.46 fold enrichment (6-mer frequency, TF over GST control)
ELF3
  binding signal: 1.35 fold enrichment (6-mer frequency, TF over GST control)
CRX
  binding signal: 1.25 fold enrichment (6-mer frequency, TF over GST control)
ETV1
  binding signal: 1.47 fold enrichment (6-mer frequency, TF over GST control)
ERF
  binding signal: 1.35 fold enrichment (6-mer frequency, TF over GST control)
ETV3L
  binding signal: 1.49 fold enrichment (6-mer frequency, TF over GST control)
ETS2
  binding signal: 1.41 fold enrichment (6-mer frequency, TF over GST control)
SPDEF
  binding signal: 1.75 fold enrichment (6-mer frequency, TF over GST control)
ETV7
  binding signal: 1.52 fold enrichment (6-mer frequency, TF over GST control)
ELF5
  binding signal: 1.84 fold enrichment (6-mer frequency, TF over GST control)
ETV3
  binding signal: 1.64 fold enrichment (6-mer frequency, TF over GST control)
ETV6
  binding signal: 1.64 fold enrichment (6-mer frequency, TF over GST control)
